Consider ten compounds from PubChem BioAssay (NCI).

Several values for one entry are separate records, joined by “and”; a condition that tells them apart may be missing. Identical values can stand only once. The panel holds about 83,000 compounds, 20% with a hit somewhere; the sample as a whole holds those more often.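 Single-concentration screen, 48 h exposure, 96-well plates. Endpoint: percent growth. Below 10 = active.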 A number with no mark means an inactive call. Activity calls are given as the source filed them.

The assay concerns MDA-MB-468 breast. Put plainly: NCI-60 one-dose screen, 48 h (100 = growth as untreated, 0 = no growth, -100 = all killed). The conditions noted are these: 10 µM unless noted.
On to `COc1cc(-c2csc(NC(=O)Nc3cc(C(F)(F)F)cc(C(F)(F)F)c3)n2)cc(OC)c1OC`, for which the growth was 4.77% (active).

`O=C1O[C@@H](c2ccccc2Cl)[C@@H]2c3cc4c(cc3CCN12)OCO4`: the growth was 96.2%.

For `O=C1C=CC(=O)N1c1ccc2ccccc2c1`, the growth was 51.3% and 62.7%.

Regarding `COc1ccc(-c2nn(C(=O)c3cc(OC)c(OC)c(OC)c3)c3cc(N)ccc23)cc1`, the growth is -1.08% (active).

For `CCCc1n(Cc2ccc3ccccc3n2)cc[n+]1Cc1ccc2ccccc2c1`, the growth was -28.4% (active).

In the case of `CC(C)=NNc1ccccn1`, the growth is 12.9%.

For the compound `CCOC(=O)c1ccc(NC2=C(Cl)C(=O)c3nc(C)ccc3C2=O)cc1`, the growth is -24.6% (active).

For the compound `COc1cc(C2=NN(C(C)=O)C(c3ccc(OC(C)=O)cc3OC(C)=O)O2)c(OC(C)=O)c2ccccc12` (stereo not given), the growth was -9.39% (active).

For the compound `Cc1nc(Cl)c2c(n1)N(C)c1ccc(Cl)cc1C(C)C2` (stereo not given), the growth was 67.1%.

Regarding `CN1CCN(c2ccc(Nc3c4ccccc4nc4ccccc34)cc2)CC1`, the growth is 102%.
